# Records with an inconclusive call do not appear. Where a call stands in place of a potency, no number is given. Active and inactive are the calls of the source. Calls follow the shape of the dose curve; as a rule, active = well fitted inhibition curve with a large enough effect in the signal ratio in the repeat runs (not every such curve was filed as active); inconclusive = weak or mixed curves, or effect the other way; inactive = no such curve, though single readings can be large or run the other way; the % refers to the signal ratio.
# Molecular target: Estrogen receptor beta (Homo sapiens) (UniProt Q92731)
# Sequence (Q92731 whole entry, looked up): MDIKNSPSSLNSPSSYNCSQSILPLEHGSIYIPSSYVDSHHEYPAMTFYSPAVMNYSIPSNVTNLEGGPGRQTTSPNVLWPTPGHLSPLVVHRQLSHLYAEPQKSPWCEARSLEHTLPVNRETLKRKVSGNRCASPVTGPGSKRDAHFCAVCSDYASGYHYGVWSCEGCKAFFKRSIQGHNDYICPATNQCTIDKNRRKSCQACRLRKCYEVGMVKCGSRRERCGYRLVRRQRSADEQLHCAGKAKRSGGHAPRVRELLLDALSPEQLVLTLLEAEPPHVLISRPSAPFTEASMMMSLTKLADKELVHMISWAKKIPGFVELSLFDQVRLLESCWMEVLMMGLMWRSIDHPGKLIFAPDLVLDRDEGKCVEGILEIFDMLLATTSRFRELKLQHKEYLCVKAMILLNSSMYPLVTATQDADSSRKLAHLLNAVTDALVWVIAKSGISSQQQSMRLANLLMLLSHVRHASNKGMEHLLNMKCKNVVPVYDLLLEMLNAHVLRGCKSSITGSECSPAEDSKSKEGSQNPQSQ
# Test: qHTS assay to identify small molecule antagonists of the estrogen receptor beta (ER-beta) signaling pathway (AID 1259378)
# Conditions: ER-beta-UAS-bla HEK293T, beta-lactamase FRET ratio, 16 h; series mostly up to 92.4 µM
# Summary of the method: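 Antagonist mode: compounds added to beta-lactamase reporter HEK293T ER-beta-UAS cells stimulated with E2 (1nM final), 16 hr at 37C. LiveBLAzer B/G FRET substrate, 2 hours room temperature, fluorescence read-out.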
# Potency is read from the fitted curve at half-maximal effect.
row,SMILES,Potency
1,CSSC,inactive
2,OCC(Br)CBr (stereo not drawn),inactive
3,O=Cc1ccccc1,inactive
4,O=[N+]([O-])c1ccc(Cl)c(Cl)c1Cl,inactive
5,CCC1COC(Cn2cncn2)(c2ccc(Cl)cc2Cl)O1 (stereo not drawn),inactive
6,C#CC1(O)CCCCC1,inactive
7,CCC[CH2][Sn]([CH2]CCC)([O]C(C)=O)[O]C(C)=O,0.174 µM (active)
8,Clc1ccc(C2(Cn3cncn3)OCCO2)c(Cl)c1,inactive
9,[O]=[Cr][O][Cr]=[O],inactive
10,Nc1cc(Cl)ccc1Cl,inactive
11,CCOP(=O)(OCC)Oc1cc(C)nc(C(C)C)n1,inactive
12,Clc1ccc(C(Cl)(Cl)Cl)cc1Cl,inactive
13,CC1CN1 (stereo not drawn),inactive
14,CC(C)c1c(CN(C)C(C)Cc2ccccc2)n(C)n(-c2ccccc2)c1=O (stereo not drawn),21.1 µM (active)
15,CNC(=O)Oc1cc(C)cc(C(C)C)c1,inactive
16,CCCCCCC[CH2][Sn]([Cl])([Cl])[CH2]CCCCCCC,48.5 µM (active)
17,CSC1=N[C@@](C)(c2ccccc2)C(=O)N1Nc1ccccc1,27.3 µM (active)

row,SMILES,Potency
1,N#Cc1ccc(N(CC(N)=O)CC(F)(F)F)cc1C(F)(F)F,inactive
2,O=C(N[C@@H]1N=C(c2ccccc2F)c2cccc3c2N(CC3)C1=O)c1cc2ccccc2[nH]1,inactive
3,BrCC(Br)(Br)Br,inactive
4,O=[N+]([O-])c1ccc(CCl)cc1,inactive
5,CC(C)C(Nc1ccc(C(F)(F)F)cc1Cl)C(=O)OC(C#N)c1cccc(Oc2ccccc2)c1 (stereo not drawn),inactive
6,COC(=O)c1ccccc1S(=O)(=O)NC(=O)Nc1nc(C)nc(OC)n1,inactive
7,Cc1ccn2nc(S(=O)(=O)Nc3c(F)cccc3F)nc2n1,inactive
8,S=C=NCCc1ccccc1,30.7 µM (active)
9,c1ccc2nc(N3CCNCC3)ccc2c1,inactive
10,Oc1cc(Cl)c(Cl)c(Cl)c1Cl,13.4 µM (active)
11,CCC(C)Br (stereo not drawn),inactive
12,C#CCC1=C(C)C(OC(=O)C2C(C=C(C)C)C2(C)C)CC1=O (stereo not drawn),60.7 µM (active)
13,COCCC#N,inactive
14,CCC[CH2][Sn]([CH2]CCC)([CH2]CCC)[CH2]CCC,19.3 µM (active)
15,COP(=O)(OC)Oc1ccc([N+](=O)[O-])cc1,inactive
16,Cc1cnc2c(C(=O)O)c(Cl)ccc2c1,inactive
